Test results: PubChem BioAssay AID686978 (National Center for Advancing Translational Sciences (NCATS), 2013)
The whole screen tested about 420,000 compounds, of which about 64,000 (15%) were called active. Another 27% or so got no clear call; they are omitted. Only a sample is shown. Unmarked numbers belong to inactive results. Calls come from the whole dose curve; as a rule, active = well fitted inhibition curve with a large enough effect; inconclusive = small, poorly fitted or top-dose-only effect; inactive = flat fitted curve, though single readings scatter.

experiment: qHTS for Inhibitors of human tyrosyl-DNA phosphodiesterase 1 (TDP1): qHTS in cells in absence of CPT; conditions: DT40 Tdp1-/- hTDP1 cells, no CPT, ATP luminescence, 48 h; activity change, negative = growth inhibition: at 46.2 µM (top of the series); note: nearly all actives have a fitted effect of over 55% in size
In short: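 Growth of hTDP1-complemented DT40 Tdp1-knockout cells is measured by ATP luminescence after at least 48 hr compound exposure at 37 °C, with DMSO substituting for the 20 nM CPT used in the parallel screen.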
% is set by controls: 0 for no effect and ±100 for the full control effect; potency is the fitted concentration of half-maximal effect.

Compound | Potency | activity change, negative = growth inhibition [%]
Cc1c(NC(=O)CSc2nnnn2-c2ccc(C(=O)O)cc2)c(=O)n(-c2ccccc2)n1C |  | 11.1
O=C1CCC(C(=O)N2CCC(O)(c3ccccc3)CC2)CN1CCc1ccccc1 (configuration not stated) |  | -9.99
COc1ccc2sc(-c3ccc(S(C)(=O)=O)cc3)c(-c3ccc(C(N)=O)cc3)c2c1 |  | -1.83
CCCCN(CC(=O)NC(C)(C)C)C(=O)C(=O)Nc1ccc2c(c1)OCCO2 |  | -4.3
CNC(=O)c1sc(NCc2ccccc2OC)nc1C |  | -16.5
O=C(COC(=O)c1ccc(O)cc1O)NC(=O)c1ccccc1 |  | -21.6
COc1ccc(C(=O)Nc2cccc(NC(=O)c3ccc(OC)cc3OC)n2)c(OC)c1 | 2.59 µM (active) | 
Cc1ccc(OCC(=O)Nc2ccc(NC(=O)c3cccs3)cc2)c(C)c1 |  | -29.3
Oc1c(Br)cccc1/C=N/Nc1c(F)c(F)c(F)c(F)c1F | 20.6 µM (active) | 
CCc1cccc(C)c1NC(=O)CSc1nnc(-c2ccco2)n1N |  | -2.14
COc1ccc(C(CNC(=O)c2cc3c(s2)CCCC3)N2CCOCC2)cc1 (configuration not stated) |  | 0.592
CC1=NOC(=O)/C1=C\c1ccccc1 |  | -19.8
CC1CCN(C(=O)CCNC(=O)c2ccccc2)CC1 |  | -1.19
COc1cccc(NC(=O)c2ccccc2SC)c1 |  | 1.33
O=C(O)C(c1ccccc1)C1(O)CCCCC1 (configuration not stated) |  | -7.94
COCCN1C(=O)C(=O)/C(=C(/O)c2ccc(S(=O)(=O)N3CCCCC3)cc2)C1c1ccc(OC)c(OC)c1 (configuration not stated) |  | 1.45
S=C(Nc1ccc(Cl)cc1Cl)N1CCCC1 |  | 13.4
COCC(=O)N1CCc2ccc(NC(=O)c3ccccc3Cl)cc2C1 |  | 18.5
Cc1ccc(NC(=O)Nc2cccnc2)cc1 |  | 6.11
C[C@@H]1ON(C)[C@H]2C[C@H]3c4cc(N5CCN(C)CC5)ccc4CCN3C(=O)[C@@H]12 |  | 0.647
CCOc1ccc(C(=O)Nc2ccncc2)cc1 | 18.4 µM (active) | 
O=C(/C=C/c1c(Cl)cccc1Cl)NCc1ccccc1 |  | 0.863
O=C(Nc1cccc(S(=O)(=O)N2CCCCC2)c1)c1ccc2c(c1)OCO2 | 16.4 µM (active) | 
COc1cccc(C(=O)Nc2ccc3oc(-c4ccc5ccccc5c4)nc3c2)c1 | 10.3 µM (active) | 
CCCC(=O)N1CCC1(C)C(=O)Nc1ccc(-n2cncn2)cc1 (configuration not stated) |  | -2.82
COc1cc(OC)cc(-c2nc3ccccc3c(=O)n2NC(=O)c2cccnc2Cl)c1 |  | -13.2

Compound | Potency | activity change, negative = growth inhibition [%]
COc1cc(OC)c(NS(=O)(=O)c2cn(C)cn2)cc1Cl |  | 8.31
O=C(CCc1ccc(O)cc1)NN=Cc1cc(Br)ccc1O | 5.8 µM (active) | 
O=C(c1cc(-c2cccc(O)c2)on1)N1CCc2ccccc2C1 |  | -24.1
O=C(CC(NS(=O)(=O)c1ccc(Cl)cc1)c1ccco1)NC1CCCC1 (configuration not stated) |  | -3.48
O=C(O)Cc1ccc(NC(=O)C2CCCCC2C(=O)O)cc1 (configuration not stated) |  | -3.53
CCCc1c(C(=O)Nc2ccc(F)cc2)cnn1-c1ccccc1 | 14.6 µM (active) | 
Cc1[nH]n(C)c(=O)c1N=Nc1ccc(S(C)(=O)=O)cc1 |  | -14.6
O=[N+]([O-])c1cccc(Nc2c3ccccc3nc3ccccc23)c1 | 16.4 µM (active) | 
Cn1c(SCC(=O)Nc2cccc(NC(=O)c3cccs3)c2)nnc1-c1ccncc1 |  | -21.6
CCOC(=O)CN/C=C(\C#N)c1ccc(F)cc1 |  | 8.78
O=C(CSc1nc(=O)[nH]c2c1CCCC2)Nc1cc(C(F)(F)F)ccc1Cl | 16.4 µM (active) | 
COc1ccc(/C=C/c2ccccn2)cc1OC | 12.6 µM (active) | 
COc1cc(NS(=O)(=O)c2ccc(N/C=C(\C=O)c3nc4cc(Cl)ccc4o3)cc2)nc(OC)n1 |  | -5.39
CC1CN(C(=O)c2cc(COc3c(F)cccc3F)on2)CCN1C (configuration not stated) |  | -0.627
COCCCNC(=O)c1ccc(CNS(=O)(=O)c2ccc(NC(C)=O)cc2)cc1 |  | -2.52
CCOC(=O)c1c(NC(=O)c2cc(-c3ccc(Cl)cc3)on2)sc2c1CCCC2 |  | -4.88
CCSc1ccccc1C(=O)Nc1ccc2c(c1)OCO2 |  | -6.47
COc1ccc(COCC(O)CN2CCC(C(N)=O)CC2)cc1 (configuration not stated) |  | -4.64
Cc1ccc(S(=O)(=O)NCC(=O)OCC(=O)N2CCc3ccccc32)cc1 |  | -22.6
Cc1cc(N=Nc2ccc3ccccc3c2)ccc1O |  | -5.46
COc1cc(CN(C(=O)c2ccccc2Br)c2ccccn2)cc(OC)c1OC | 13 µM (active) | 
O=C(c1cccs1)N1CCN(C(=O)N2CCOCC2)CC1 |  | 5.43
Cc1nn(C)c(Cl)c1CN1CCC(n2nccc2NC(=O)C2CCCC2)CC1 |  | 11.6
Cc1ccccc1CSc1nnc(-c2cccnc2)n1N |  | -16.3
O=C(O)Cc1csc(NC(=O)CSc2nnnn2-c2ccc(O)cc2)n1 |  | -9.95
CC(C)=CC(=O)Nc1nnc(-c2ccc(F)cc2)s1 |  | -7.58
